Experimental findings from PubChem BioAssay are described below.

Molecules are shown by their SMILES. For some of these results: Entries with a potency or affinity are not part of this list. Active and inactive are the calls of the source.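 How the source made its calls, unless noted: active means compound whose remaining NAD level is above about 45 nM (limit read from the data); inactive means the rest.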

Assay [1] can be described thus: blockers of polyQ-driven CASP3 activation – cell-based (AID 1583). The following applies: polyglutamine-induced caspase-3 activation, cell assay; stronger effect = higher value;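 tested at 10 µM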.
A short description of assay [2]: yeast 75Q aggregation reduction – 75Q-TubU reporter (AID 1593). The following applies: Yeast 75Q polyglutamine aggregation reporter.
A short description of assay [3]: restoration of touch response, mutant HTT neurons – whole organism, C. elegans mechanosensory neurons, N-terminal huntingtin (AID 1599). The following applies: C. elegans polyQ-huntingtin mechanosensory neurons, stronger effect = higher value.
Assay [4] can be described thus: blockers of cytochrome c efflux from mitochondria – biochemical, purified mitochondria (AID 1603).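 Further: mouse liver mitochondria challenged with calcium chloride; signal normalized to the plate average as 100%.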 Particulars: stronger effect = lower value.
Assay [5] can be described thus: polyglutamine aggregate formation blockers (AID 1604). Particulars: polyglutamine-induced protein aggregation inhibition assay; stronger effect = higher value; tested at 2.5 µM.
Assay [6] can be described thus: glutamate transport activators, MN-1 cells, MN-1 cell line (AID 1612).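 Further: tested at 1 µM final; 0% = mean of DMSO vehicle wells on each plate; positive means more glutamate uptake than control and negative means less.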 Particulars: MN-1 motor neuron cells, stronger effect = higher value.
A short description of assay [7]: GFP-Q80 aggregate reduction, neuronal-like cells, cell-based, NGF-treated PC12, GFPQ80 (AID 1614).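 Further: lower means fewer inclusions and 0 means no inclusions at all.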 The following applies: PC12 NGF-treated GFP-polyQ80 inclusion reduction.
Assay [8] can be described thus: 75Q-TubH aggregate inhibition, S. cerevisiae, yeast (AID 1616). The following applies: S. cerevisiae 75Q-TubH polyglutamine aggregation suppression; stronger effect = higher value.
For assay [9], the target named is NAD(+) hydrolase SARM1 (Homo sapiens) (UniProt Q6SZW1). Put plainly: blocking NAD cleavage by SARM1 SAM-TIR – cell lysate, NAD-Glo luminescence (AID 1508614).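 Further: higher remaining NAD means stronger inhibition of SARM1 NADase.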 The following applies: SAM-TIR HEK293T lysate NADase, at 1 µM, stronger effect = higher value.
Assay [10] has as its target Mitogen-activated protein kinase 7 (Homo sapiens) (UniProt Q13164). Put plainly: Gal4-ERK5 driven luciferase induction – cell-based, HTS, primary screen (AID 1508626;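 active means luciferase signal above three times the same-plate solvent-only control wells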;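 further: luciferase driven by Gal4-ERK5 fusion binding five Gal4 sites before minimal TATA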). Particulars: HeLa Gal4-ERK5 transactivation, 18 h, at 5 µM, stronger effect = higher value.

Sequence of NAD(+) hydrolase SARM1 (Homo sapiens) (Q6SZW1 whole entry, looked up, the tested form may be a part): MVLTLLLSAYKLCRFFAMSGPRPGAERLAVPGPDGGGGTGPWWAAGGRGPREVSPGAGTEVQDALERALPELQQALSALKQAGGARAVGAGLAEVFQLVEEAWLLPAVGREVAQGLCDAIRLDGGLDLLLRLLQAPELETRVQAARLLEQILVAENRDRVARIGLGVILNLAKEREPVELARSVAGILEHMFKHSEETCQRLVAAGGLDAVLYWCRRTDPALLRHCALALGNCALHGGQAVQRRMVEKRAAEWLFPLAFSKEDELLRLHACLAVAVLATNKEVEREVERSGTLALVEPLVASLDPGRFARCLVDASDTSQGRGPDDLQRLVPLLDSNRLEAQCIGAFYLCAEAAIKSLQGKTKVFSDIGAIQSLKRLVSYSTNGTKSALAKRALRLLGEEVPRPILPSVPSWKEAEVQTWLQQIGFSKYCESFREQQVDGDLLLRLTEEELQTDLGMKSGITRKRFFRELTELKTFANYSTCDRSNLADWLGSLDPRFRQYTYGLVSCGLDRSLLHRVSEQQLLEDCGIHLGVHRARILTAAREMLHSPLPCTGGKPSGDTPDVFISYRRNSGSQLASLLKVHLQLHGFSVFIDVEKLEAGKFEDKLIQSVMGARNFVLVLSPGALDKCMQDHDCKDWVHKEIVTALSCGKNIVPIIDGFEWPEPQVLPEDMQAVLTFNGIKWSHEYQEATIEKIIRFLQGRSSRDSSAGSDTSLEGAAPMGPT
Sequence of Mitogen-activated protein kinase 7 (Homo sapiens) (Q13164 whole entry, looked up, the tested form may be a part): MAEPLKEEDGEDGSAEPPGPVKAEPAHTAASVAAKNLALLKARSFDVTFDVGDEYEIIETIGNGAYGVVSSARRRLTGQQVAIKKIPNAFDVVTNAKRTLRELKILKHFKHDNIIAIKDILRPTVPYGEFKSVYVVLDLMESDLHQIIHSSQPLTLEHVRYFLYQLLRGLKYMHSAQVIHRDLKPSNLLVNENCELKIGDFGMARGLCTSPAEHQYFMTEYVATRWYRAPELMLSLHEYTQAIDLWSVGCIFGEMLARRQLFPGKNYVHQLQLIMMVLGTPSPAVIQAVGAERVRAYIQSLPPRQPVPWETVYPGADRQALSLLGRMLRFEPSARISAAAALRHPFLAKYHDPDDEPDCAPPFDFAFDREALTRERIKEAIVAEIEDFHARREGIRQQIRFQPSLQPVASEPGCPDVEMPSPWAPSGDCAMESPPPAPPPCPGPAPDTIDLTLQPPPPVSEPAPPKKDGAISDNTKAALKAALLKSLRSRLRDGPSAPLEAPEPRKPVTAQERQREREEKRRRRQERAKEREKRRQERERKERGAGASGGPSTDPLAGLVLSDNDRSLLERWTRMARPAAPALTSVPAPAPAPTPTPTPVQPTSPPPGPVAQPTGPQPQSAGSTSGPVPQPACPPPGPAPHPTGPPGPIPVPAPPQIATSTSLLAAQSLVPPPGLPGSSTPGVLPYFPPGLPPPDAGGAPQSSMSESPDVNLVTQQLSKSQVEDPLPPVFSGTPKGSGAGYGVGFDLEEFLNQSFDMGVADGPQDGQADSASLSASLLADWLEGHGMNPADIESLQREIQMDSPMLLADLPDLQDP

Take `NC[C@H]1O[C@H](O[C@H]2[C@H](O)[C@@H](O[C@H]3O[C@H](CO)[C@@H](O)[C@H](N)[C@H]3O)[C@H](N)C[C@@H]2N)[C@H](O)[C@@H](O)[C@@H]1O`: in assay [1], the inhibition worked out at 5.91%. The compound also had a score in assay [2] of 1.82. The compound further had a rescue above control in assay [3] of -8.71. Besides, in assay [4], the cytochrome c release ratio stood at 1. The inhibition of aggregation in assay [5] worked out at 28.5%. The same compound registered a glutamate uptake change in assay [6] of 2.43%. In assay [7], the inclusion score was determined as 2. In [8], this compound showed an aggregation suppression score of 1.68. Besides, in assay [9], the remaining NAD was 10 nM (inactive). Besides, the luciferase signal in assay [10] is 40 AU (inactive).
